Here are results for 64 compounds from PubChem BioAssay AID651965 (National Center for Advancing Translational Sciences (NCATS), 2013).

In all, about 340,000 compounds went through this assay and about 6,400 (1.9%) were called active. Where a call stands in place of a potency, no number is given. About 4% were inconclusive and are not listed. The sample holds actives, similar compounds and a random draw of the others, so the mix is not that of the screen. Calls come from the whole dose curve; as a rule, active = well fitted falling curve with a large enough effect; inconclusive = small, poorly fitted or top-dose-only effect; inactive = no such curve, though single readings can be large or run the other way.
Potency is the fitted concentration of half-maximal effect.

Sequence of ATP-dependent Clp protease proteolytic subunit (Bacillus subtilis (strain 168)) (P80244 whole entry, looked up): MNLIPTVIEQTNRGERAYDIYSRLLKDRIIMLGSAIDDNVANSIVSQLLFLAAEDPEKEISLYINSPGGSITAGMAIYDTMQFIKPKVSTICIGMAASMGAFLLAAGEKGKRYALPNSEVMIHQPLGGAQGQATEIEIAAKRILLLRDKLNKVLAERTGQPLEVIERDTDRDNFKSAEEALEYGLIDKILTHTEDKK

The assay has as its target ATP-dependent Clp protease proteolytic subunit (Bacillus subtilis (strain 168)) (UniProt P80244). Put plainly: qHTS Assay for Activators of ClpP. Note: the source files actives as falling curves though it sought activators and does not explain the sign; nearly all actives have a fitted effect of over 65% in size. The settings on record: purified B. subtilis ClpP, FRET peptide cleavage, 20 min; series mostly up to 57.5 µM. A digest of the protocol:
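Buffer: 100 mM Tris/HCl pH8, 100 mM KCl, 0.05% low protease BSA, 2.5% glycerol, 0.01% Tween-20. ClpP 10 microg/mL final; 20 min RT; delta FRET normalized to ADEP and DMSO controls.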
(In general: In qHTS, concentration-response curves come from the screen itself.)
`COc1cccc(-c2cc(NC(C)=O)c3ncc(-c4cccc(C(C)=O)c4)n3c2)c1`: the Potency entry is “inactive”.

In the case of `COc1ccc(-c2csc(NC(=O)c3ccc(N4C(=O)CCC4=O)cc3)n2)cc1OC`, the Potency is 14.1 µM (active).

Turning to `CCc1nnc(SCC(=O)Nc2cc(OC)ccc2OC)nc1CC`, the Potency result is “inactive”.

For `CN(C)CCNC(=O)c1cccc(-c2cnc3c(NC=O)cc(-c4cccc(C(F)(F)F)c4)cn23)c1`, the Potency entry was “inactive”.

With `COc1cc(NC(=O)c2cc(-c3ccc(F)cc3OC(C)C)n[nH]2)cc(OC)c1OC`, the Potency entry is “inactive”.

As for `Cc1ccccc1S(=O)(=O)NC(=O)C1(C)CCN1C(=O)C1(c2ccccc2)CCCC1` (centres undefined), the Potency result was “inactive”.

`O=C1NC[C@H](Cc2ccc(O)cc2)N(C[C@@H]2CCCN2C[C@H](Cc2ccccc2)N2C[C@H](Cc3ccccc3)N(CC3CCCCC3)C(=O)C2=O)C1=O`: the Potency entry was “inactive”.

For the compound `Cc1ccc(CC2(C)C(=O)Nc3ccc(OC(F)(F)F)cc32)cc1` (centres undefined), the Potency result was “inactive”.

As for `CC(CN1CCOCC1)OC(=O)c1ccc(Cl)cc1Cl` (centres undefined), the Potency entry is “inactive”.

In the case of `COc1cccc(C(O)c2nc(-c3ccc(C)c(C)c3)cs2)c1` (centres undefined), the Potency entry is “inactive”.

On to `CCOC(=O)C1=CC[C@@H](c2ccncc2)N(S(=O)(=O)c2ccc(C)cc2)C1`, for which the Potency entry was “inactive”.

On to `COc1ccc(CCNC(=O)COC(=O)c2cnc(Cl)c(Cl)c2)cc1`, for which the Potency result is “inactive”.

For `Cc1ccc(C2=NN(C(=O)COc3ncnc4ccccc34)C(c3ccco3)C2)cc1` (centres undefined), the Potency result was “inactive”.

As for `COc1ccc(/C=N/NC(=O)CNC(=O)c2ccc(S(=O)(=O)N3CCCC3)cc2)c(OC)c1`, the Potency entry is “inactive”.

Turning to `O=Cc1c(NCCCN2CCCC2=O)c2ccccc2[nH]c1=O`, the Potency entry is “inactive”.

For the compound `COc1ccc2oc(=O)c(C(=O)N3CCN(c4ccccc4F)CC3)cc2c1`, the Potency entry is “inactive”.

For `CC(C)C(C)NC(=O)COc1ncnc2ccccc12` (centres undefined), the Potency is 11.2 µM (active).

Turning to `O=C(CN1C(=O)c2cccc3cccc(c23)C1=O)N1CCCCC1`, the Potency was 14.1 µM (active).

`CC1CCCN(C(=O)c2cc(-c3ccco3)nc3ccccc23)C1` (centres undefined): the Potency result is “inactive”.

Take `Cc1ccc(Cc2c(-c3ccc(Cl)cc3)nc3c4ccccc4ccn23)cc1`: the Potency entry is “inactive”.

Consider `COc1ccc(NC(=O)C2(C)Cc3c(-c4cccc(NC(C)=O)c4)ccnc3O2)cc1OC` (centres undefined), for which the Potency entry was “inactive”.

Turning to `CC(C)c1ccc(OCC(O)Cn2cnc3ccccc32)cc1` (centres undefined), the Potency is 28.2 µM (active).

With `C(=Nc1ccc(/C=C/c2ccnc3ccccc23)cc1)Nc1ccc(/C=C/c2ccnc3ccccc23)cc1`, the Potency entry was “inactive”.

On to `COCCNC(=O)c1cc2c(Br)ccc(Br)c2nc1N`, for which the Potency entry is “inactive”.

As to `CC1=C(C(=O)N(C(C)C)C(C)C)CC(CC(=O)NCCCCc2ccccc2)C(=O)N1CCC1=CCCCC1` (centres undefined), the Potency result is “inactive”.

In the case of `NC(=O)c1ccc(NC(=O)COC(=O)c2c3c(nc4ccccc24)/C(=C\c2ccc4c(c2)OCO4)CCC3)cc1`, the Potency entry was “inactive”.

Consider `O=C(/C=C/c1cccs1)NCc1cccnc1`, for which the Potency is 35.5 µM (active).

For the compound `O=C(O)Cc1ccc(NCc2ccccc2Cl)cc1`, the Potency is 8.91 µM (active).

In the case of `COCCn1c(=NC(=O)c2ccccc2[N+](=O)[O-])sc2cc(S(C)(=O)=O)ccc21`, the Potency entry was “inactive”.

In the case of `OC[C@@H]1CN(Cc2cccs2)C[C@H](n2cnc3c(NC4CCCC4)ncnc32)O1`, the Potency result is “inactive”.

With `CCOCCC(=O)Nc1ccc2c(c1)c(=O)n(C)n2-c1ccc2ccccc2c1`, the Potency result was “inactive”.

For `O=C(O)Cc1ccc(NC(=O)Nc2cccc3ccccc23)cc1`, the Potency entry was “inactive”.

As for `O=C(NCc1ccccc1)C(c1ccc(F)cc1)N1CCN(C(=O)C2CCCO2)CC1` (centres undefined), the Potency entry was “inactive”.

On to `NC(c1ccccc1)c1csc(NC(=O)Nc2cccc(C(F)(F)F)c2)n1` (centres undefined), for which the Potency result is “inactive”.

Regarding `CCc1nc2ccc(C(=O)N3CCN(c4cccc(Cl)c4)CC3)cc2nc1CC`, the Potency entry is “inactive”.

In the case of `CCCCCCC1(C)NC(c2ccc3c(c2)OCO3)=CC(c2ccccc2O)N1` (centres undefined), the Potency result was “inactive”.

As to `Cc1ccc(F)c(S(=O)(=O)NC(=O)C2(C)CCN2C(=O)CCc2cccs2)c1` (centres undefined), the Potency entry is “inactive”.

`O=C(NCc1cccnc1)c1cc(C2CCCN(C(=O)C3CCCCC3)C2)on1` (centres undefined): the Potency entry is “inactive”.

With `CCOc1ccc(-c2cc3nc(C4CCN(C(=O)OC(C)(C)C)CC4)c(C(=O)Nc4cccc(CC)c4)cn3n2)cc1`, the Potency entry was “inactive”.

With `CCCCn1c(N)c(N(CCC(C)C)C(=O)c2ccc(COc3ccccc3)o2)c(=O)[nH]c1=O`, the Potency entry is “inactive”.

Consider `O=C(NCc1ccc(F)cc1)c1ccc(Cn2c(SCc3ccc(F)cc3)nc3cccnc32)cc1`, for which the Potency is 28.2 µM (active).

In the case of `CC(C)C1Cc2[nH][nH]c(=O)c2C(c2ccc(Cl)cc2)O1` (centres undefined), the Potency entry was “inactive”.

For the compound `CC(CN1CCOCC1)OC(=O)c1ccc(C(C)(C)C)cc1` (centres undefined), the Potency entry was “inactive”.

Regarding `O=C(CSC1=Nc2ccccc2C2=NC(c3ccccc3)C(=O)N12)NCC1CCCO1` (centres undefined), the Potency is 17.8 µM (active).

Consider `Cc1ccc(Cn2ccc(NC(=O)C3C4CCC(C4)C3C(=O)O)n2)cc1` (centres undefined), for which the Potency result is “inactive”.

As to `Nc1nc2c(ncn2[C@@H]2O[C@H](CNCc3ccc(OCCCN4CCOCC4)cc3)[C@@H](O)[C@H]2O)c(=O)[nH]1`, the Potency entry is “inactive”.

With `CCOC(=O)c1[nH]c2ccc(OC)cc2c1NC(=O)N1CCOCC1`, the Potency was 25.1 µM (active).

With `O=C(Nc1ccc(Cl)cc1)c1csc([C@H]2C[C@H](O)[C@@H](CO)O2)n1`, the Potency result was “inactive”.

As to `Cc1nc2c(c(C)nn2-c2ccccc2)c(C)c1C`, the Potency entry was “inactive”.

For `O=C1NC[C@H](Cc2ccc(O)cc2)N(C[C@H]2CCCN2C[C@H](Cc2ccccc2)N2C[C@H](Cc3ccccc3)N(CCc3ccccc3)C(=O)C2=O)C1=O`, the Potency entry was “inactive”.

As for `COc1ccccc1-c1cc2nc(NCc3cccc(Cl)c3)ccn2n1`, the Potency entry is “inactive”.

For `Cc1nccn1-c1ccc(NC(=O)[C@H]2O[C@@H](n3cnc4c(N)ncnc43)[C@H](O)[C@@H]2O)cc1`, the Potency result is “inactive”.

As for `CCN1CCN(C(=O)c2cc3cc4ccc(OC)cc4nc3s2)CC1`, the Potency was 25.1 µM (active).

Turning to `OC[C@@H]1CN(Cc2cccs2)C[C@H](n2cnc3c(Nc4ccccc4)ncnc32)O1`, the Potency entry is “inactive”.

With `COCCCn1c(CCC(=O)O)ccc1-c1ccc(F)cc1`, the Potency was 31.6 µM (active).

On to `Cc1nn(Cc2ccccc2)c(Cl)c1C(=O)OC1CCOC1=O` (centres undefined), for which the Potency entry is “inactive”.

On to `CC(C)(C)OC(=O)c1c(N)n(CCCN2CCCC2=O)c2nc3ccccc3nc12`, for which the Potency entry is “inactive”.

Take `CCC(CC)C(C(=O)NC1CCCC1)N1CCN(c2cc(C)nc3ccccc23)CC1` (centres undefined): the Potency result is “inactive”.

With `O=C(NNc1ncnc2c1cnn2-c1ccccc1)c1ccco1`, the Potency result is “inactive”.

Turning to `COc1nc(-c2ccc(Cl)cc2)ccc1-c1noc(-c2cccs2)n1`, the Potency is 14.1 µM (active).

As to `Cc1cc(N2CCN(S(=O)(=O)c3ccc(C)c(C)c3)CC2)c2ccccc2n1`, the Potency entry was “inactive”.

Regarding `SCc1nc2ccc(Cl)cc2[nH]1`, the Potency result is “inactive”.

In the case of `CCOc1ccc(NC(=O)N(CC(C)C)CC(C)C)cc1`, the Potency entry was “inactive”.

In the case of `Cc1ccccc1CN1CCN(CC(=O)NCc2ccccn2)C1=O`, the Potency entry is “inactive”.
